High-throughput results deposited in PubChem BioAssay by National Center for Advancing Translational Sciences (NCATS).
Compounds with a hit are over-represented: about 6.2% of the library has one in this group of screens.
HT1080NT lethal: kills 2HG-producing HT-1080-NT fibrosarcoma cells | HT-1080-NT fibrosarcoma viability, CellTiter-Glo ATP luminescence, 48 h | 1.6% of 360,000 active | AID 686970 | Potency, µM (highest dose often 46.1 µM), without a hit: at the top dose activity, negative = less viability, most hits filed as cytotoxic;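 further: NT is the 2HG producing partner of a matched IDH1 knockdown line; 0% = DMSO-treated cells and -100% = media-only wells without cells; nearly all actives have a fitted effect of over 55% in size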
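Viability of the 2HG-overproducing fibrosarcoma line after 48 hours of compound exposure at 37 degrees C was determined by luminescence with CellTiter-Glo, and concentration-effect curves were then fitted and categorized.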
ATXN2 expr inh: ATXN2 expression inhibition | HEK-293 ATXN2-luciferase reporter, luminescence, 24 h | Potency, µM (highest dose often 57 µM), for inactives: top-dose activity change, negative = inhibition, usual class: inhibitors | 0.72% of 360,000 active | AID 1745845; further: on the % scale 0 is the no-effect control and ±100 the full control effect; nearly all actives have a fitted effect of over 55% in size
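ATXN2-luciferase reporter cells (luciferase flanked by upstream and downstream ATXN2 gene portions) were treated 24 h at 37 °C with compounds at up to 57 uM. SteadyGlo luminescence gave expression; GF-AFC fluorescence gave viability.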
ATXN viability: viability counter-screen for ATXN expression inhibitors; Potency, µM (titrated, usually from 56.7 µM), hits mostly cytotoxic; 0.49% of 400,000 active; S2 cells (HEK-293 line with an ATXN2-luciferase reporter) viability, CellTiter-Fluor protease fluorescence, 24 h; further: nearly all actives have a fitted effect of over 40% in size
KB-V1 cytotox: kills drug-selected multidrug resistant KB-V1 cells. KB-V1 MDR cells viability, CellTiter-Glo, 72 h. AID 1347076. 3.4% of 400,000 active. Potency, µM (series often up to 46.1 µM), hits mostly cytotoxic; further: on the % scale 0 is the no-effect control and ±100 the full control effect; nearly all actives have a fitted effect of over 60% in size
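Potencies derive from concentration-effect curves fitted to normalized luminescence (CellTiter-Glo) of KB-V1 cells treated for 72 h at 37 degrees C in phenol-red-free DMEM containing 10% FBS.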
HT1080 IDH1KD tx: HT-1080 IDH1 knockdown cell toxicity (counter line); 2% of 360,000 active; AID 686971; HT-1080 IDH1 knockdown viability, ATP luminescence, 48 h; Potency, µM (doses to about 46.1 µM), for inactives: at the highest dose activity, negative = toxicity, most hits filed as cytotoxic;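 further: 0% = DMSO wells and -100% = cell-free medium wells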
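Using the IDH1-knockdown HT-1080 line run in the same batch and compound series as the NT line, viability after 48 h at 37 °C was determined by CellTiter-Glo luminescence and expressed as % activity.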
KB-3-1 cytotox: kills parental KB-3-1 adenocarcinoma cells. 1.4% of 400,000 active. Potency, µM (highest dose often 46.1 µM), most hits filed as cytotoxic. KB-3-1 viability, CellTiter-Glo ATP luminescence, 72 h; further: on the % scale 0 is the no-effect control and ±100 the full control effect; nearly all actives have a fitted effect of over 60% in size
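Cytotoxicity in the drug-sensitive parental line KB-3-1 was scored as loss of CellTiter-Glo luminescence following 72 h incubation with compound. Values come from curve fitting of normalized concentration-response data.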
The depositor's hits bear a star; i = inactive; ? = inconclusive; . = not tested or not shown; [ ] = dose if it differs, or a comment. The call rests on the fitted dose curve; in most records, active means well fitted curve in the direction sought with a large enough effect; inconclusive means small, poorly fitted or top-dose-only effect, or another doubt; inactive means no such curve, though single readings can be large; an effect the other way counts as inactive or inconclusive. Potency means the concentration at half of the fitted maximal effect.

SMILES	HT1080NT lethal	ATXN2 expr inh	ATXN viability	KB-V1 cytotox	HT1080 IDH1KD tx	KB-3-1 cytotox
CN(C)c1ccc(/C=C/c2cccc3cc4ccccc4nc23)cc1	.	.	.	i	.	4.11µM*
CCN1CCCC1CNC(=O)c1ccc(Sc2ccccc2Cl)c([N+](=O)[O-])c1 (centres undefined)	25.9µM*	7.1%	i	i	?	i
CC(=O)c1c(N2CCN(Cc3ccccc3)CC2)nc(=S)n(Cc2ccccc2)c1C	-3.3%	-10.7%	i	2.91µM*	-1.7%	?
COc1ccc(C2C(Oc3ccccc3)C(=O)N2c2cc(C)ccc2C)cc1OC (centres undefined)	1.8%	0.9%	i	6.51µM*	2.0%	i
CN(C)c1cccc(C(=O)N2CCC(c3ccncc3)CC2)c1	.	-17.8%	i	i	.	?
NS(=O)(=O)c1ccc(NC(=O)/C=C/c2ccc3c(c2)OCO3)cc1	7.31µM*	-30.2%	?	i	0.731µM*	2.31µM*
O=C(Nc1ccc2c(c1)OCO2)C1Cc2c(-c3ccncc3)ccnc2O1 (centres undefined)	22.4%	11.5%	i	i	8.5%	i
CCOC(=O)c1cc(-c2ccc(C)cc2)n(CCC(=O)Nc2cc(Cl)ccc2C)c1C	.	7.9%	i	i	.	i
CC1CCCCN1c1cc(C#N)c(C#N)cc1[N+](=O)[O-] (centres undefined)	5.0%	-6.1%	i	i	25.9%	i
COc1ccc(N(CC(=O)Nc2ccccc2SC)S(C)(=O)=O)cc1OC	2.3%	.	.	i	-1.3%	i
O=C(CN(Cc1ccccc1)S(=O)(=O)c1ccc2c(c1)OCCO2)N/N=C/c1cccc(Br)c1	-8.0%	-9.8%	i	18.4µM*	-15.5%	i
COc1ccc(NC(=O)c2c(-c3ccc(C)cc3)nnc3ccccc23)c(OC)c1	.	.	.	i	.	i
CCOC(=O)c1c(C)[nH]c(C(=O)OC(C)C(=O)NCc2ccccc2)c1C (centres undefined)	-6.9%	?	i	?	-0.6%	i
CCOC(=O)CN(Cc1ccccc1)C(C(=O)NC1CCCCC1)c1ccc(OC)cc1 (centres undefined)	.	0.2%	i	?	.	i
CC1(C)Cc2c(sc(NC(=O)COc3cccc4ccccc34)c2C#N)C(C)(C)N1	9.2µM*	?	?	i	14.6µM*	?
COc1cc2c(cc1OC)CN(C(=O)c1ccc([N+](=O)[O-])o1)CC2	13µM*	-9.0%	i	?	?	i
CC(C)(C)c1ccc(C(=O)Nc2nnc(SCC(=O)NCC3CCCO3)s2)cc1 (centres undefined)	7.4%	15.8µM*	i	i	5.4%	i
COc1ccc(OC)c(CCNC(=O)c2cc3c(=O)n(C)c4ccccc4c3n2C)c1	.	-7.4%	i	i	.	i
Cc1ccc(-c2cc(-c3ccc4c(c3)NC(=O)CO4)nc3c2COc2ccccc2-3)cc1	.	4.1%	i	i	.	i
CCOc1ccc(C(c2c(O)cc(C)n(CCOC)c2=O)N2CCN(c3ccccc3F)CC2)cc1 (centres undefined)	.	.	.	i	.	i
Cc1ccc(S(=O)(=O)Oc2ccccc2/C=C2\SC(=O)NC2=O)cc1	20.6µM*	-7.2%	i	i	-26.0%	i
O=c1[nH][nH]c2cc([N+](=O)[O-])ccc12	4.11µM*	-30.7%	i	?	14.6µM*	?
CC(=O)O[C@H]1CC[C@@]2(C)C(CCC3C2CC[C@]2(C)OC(=O)CCC32)C1 (some centres undefined)	-2.7%	4.6%	i	i	5.6%	i
Oc1ccc(C2CCN(c3ccnc4ccccc34)CC2)cc1O	.	18.5%	.	.	.	.
CCCCCCCCCC(=O)N[C@@H](Cc1c[nH]c2ccccc12)C(=O)N[C@H](CC(N)=O)C(=O)N[C@@H](CC(=O)O)C(=O)N[C@@H]1C(=O)NCC(=O)N[C@@H](CCCN)C(=O)N[C@@H](CC(=O)O)C(=O)N[C@H](C)C(=O)N[C@@H](CC(=O)O)C(=O)NCC(=O)N[C@H](CO)C(=O)N[C@@H]([C@@H](C)CC(=O)O)C(=O)N[C@@H](CC(=O)c2ccccc2N)C(=O)O[C@@H]1C	.	4.6%	.	.	.	.
SMILES	HT1080NT lethal	ATXN2 expr inh	ATXN viability	KB-V1 cytotox	HT1080 IDH1KD tx	KB-3-1 cytotox
Fc1ccc(-c2cn3cc(Cc4ccc(Cl)cc4)sc3n2)cc1	.	30.7%	i	i	.	?
COC(=O)Cc1c(C)c2ccc3c(c2oc1=O)CN(Cc1ccccc1Cl)CO3	.	-7.1%	i	i	.	i
CC(c1ccccc1)n1cc(C(=O)NCc2ccccn2)nn1 (centres undefined)	1.4%	3.3%	i	i	-5.4%	i
CSc1ccc(COC(=O)c2cc([N+](=O)[O-])ccc2N2CCOCC2)cc1	?	-7.4%	i	0.411µM*	0.184µM*	0.146µM*
COc1ccc(CCNC(=O)COc2ccc(S(=O)(=O)NC3CCCCC3)cc2Cl)cc1	?	?	.	14.6µM*	?	i
O=C1c2[nH]nc(-c3ccccc3O)c2C(c2ccc(Cl)cc2)N1Cc1ccco1 (centres undefined)	.	.	.	i	.	?
CCN(CC)CCCNc1ncnc2c1cnn2-c1ccc(C)c(C)c1	.	-20.6%	?	i	.	i
CC1=NN(c2ccccc2)C(=O)/C1=C\c1ccc(Oc2ccc([N+](=O)[O-])cc2[N+](=O)[O-])cc1	20.6µM*	-22.1%[11.3 µM]	i	i	10.3µM*	i
CCOc1ccccc1NC1=CC(=O)CC(c2ccccc2)C1 (centres undefined)	?	-24.9%	?	?	13µM*	i
COc1ccc(-c2ccnc(-n3ncc(C(=O)NC(C)(C)CO)c3C3CC3)n2)cc1F	.	.	i	.	.	.
C#CCOc1c(Br)cc(C2C(C(=O)OC)=C(C)NC3=C2C(=O)c2ccccc23)cc1OCC (centres undefined)	.	1.8%	?	?	.	4.61µM*
COc1ccc(CNC(=O)CCCN2C(=O)CCn3nc(-c4cn(C)c5ccccc45)cc32)cc1	.	1.4%	i	i	.	i
Cc1cccc(-n2c(C)cc(/C=N/n3cnnc3)c2C)c1	-12.8%	3.8%	i	18.4µM*	-10.3%	?
